Tests used:
[1] = target: T1, Serine/threonine-protein kinase TBK1 (Homo sapiens) (UniProt Q9UHD2); conditions: at 1 µM;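 further: values are mean inhibition of TBK1, screened as part of the GSK published kinase inhibitor set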
T1 sequence (whole entry): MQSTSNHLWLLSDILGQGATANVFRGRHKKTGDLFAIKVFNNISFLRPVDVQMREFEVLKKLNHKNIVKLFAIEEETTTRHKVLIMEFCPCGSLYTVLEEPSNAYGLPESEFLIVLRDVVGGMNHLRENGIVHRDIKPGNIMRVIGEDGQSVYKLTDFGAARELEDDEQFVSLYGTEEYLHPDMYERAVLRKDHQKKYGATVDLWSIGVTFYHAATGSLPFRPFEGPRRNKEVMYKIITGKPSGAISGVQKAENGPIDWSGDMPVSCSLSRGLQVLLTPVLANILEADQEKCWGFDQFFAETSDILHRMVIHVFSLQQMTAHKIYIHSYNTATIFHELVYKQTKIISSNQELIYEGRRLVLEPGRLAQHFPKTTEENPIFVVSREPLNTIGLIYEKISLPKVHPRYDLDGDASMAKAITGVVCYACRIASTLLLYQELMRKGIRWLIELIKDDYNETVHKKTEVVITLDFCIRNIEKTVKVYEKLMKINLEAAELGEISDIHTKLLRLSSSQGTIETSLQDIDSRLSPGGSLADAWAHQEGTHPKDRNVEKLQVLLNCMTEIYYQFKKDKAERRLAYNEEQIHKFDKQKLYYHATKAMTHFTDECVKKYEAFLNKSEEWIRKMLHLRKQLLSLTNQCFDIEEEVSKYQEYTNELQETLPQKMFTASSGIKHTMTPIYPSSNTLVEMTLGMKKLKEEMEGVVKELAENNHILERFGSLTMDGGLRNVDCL

[2] = target: T2, Testis-specific serine/threonine-protein kinase 1 (Homo sapiens) (UniProt Q9BXA7); conditions: at 0.1 µM
T2 sequence (whole entry): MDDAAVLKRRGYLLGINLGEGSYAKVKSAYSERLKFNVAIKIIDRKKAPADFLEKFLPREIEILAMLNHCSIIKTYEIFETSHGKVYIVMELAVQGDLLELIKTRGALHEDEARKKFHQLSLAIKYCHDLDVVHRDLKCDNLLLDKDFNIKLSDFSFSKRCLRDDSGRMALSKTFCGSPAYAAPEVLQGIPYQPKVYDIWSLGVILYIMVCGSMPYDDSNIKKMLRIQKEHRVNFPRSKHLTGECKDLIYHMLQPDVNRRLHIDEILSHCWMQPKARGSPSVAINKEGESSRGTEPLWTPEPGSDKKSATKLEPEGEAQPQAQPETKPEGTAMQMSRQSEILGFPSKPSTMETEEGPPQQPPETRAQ

[3] = target: T2, Testis-specific serine/threonine-protein kinase 1 (Homo sapiens); conditions: at 1 µM
[4] = target: T3, Testis-specific serine/threonine-protein kinase 2 (Homo sapiens) (UniProt Q96PF2); conditions: at 0.1 µM
T3 sequence (whole entry): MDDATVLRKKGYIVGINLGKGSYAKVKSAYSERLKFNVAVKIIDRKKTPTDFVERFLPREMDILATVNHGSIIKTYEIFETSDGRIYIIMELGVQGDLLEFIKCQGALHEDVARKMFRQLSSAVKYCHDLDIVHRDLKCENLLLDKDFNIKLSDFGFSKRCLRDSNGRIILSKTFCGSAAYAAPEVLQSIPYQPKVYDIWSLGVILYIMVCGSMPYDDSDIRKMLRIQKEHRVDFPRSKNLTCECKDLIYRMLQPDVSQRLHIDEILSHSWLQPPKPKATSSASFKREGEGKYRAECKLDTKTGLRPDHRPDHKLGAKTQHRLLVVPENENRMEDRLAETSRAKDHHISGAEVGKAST

[5] = target: T3, Testis-specific serine/threonine-protein kinase 2 (Homo sapiens); conditions: at 1 µM
[6] = target: Casein kinase I isoform alpha (Homo sapiens) (UniProt P48729); conditions: at 0.1 µM
Chain of Casein kinase I isoform alpha (Homo sapiens) (P48729 2-337 limits assumed): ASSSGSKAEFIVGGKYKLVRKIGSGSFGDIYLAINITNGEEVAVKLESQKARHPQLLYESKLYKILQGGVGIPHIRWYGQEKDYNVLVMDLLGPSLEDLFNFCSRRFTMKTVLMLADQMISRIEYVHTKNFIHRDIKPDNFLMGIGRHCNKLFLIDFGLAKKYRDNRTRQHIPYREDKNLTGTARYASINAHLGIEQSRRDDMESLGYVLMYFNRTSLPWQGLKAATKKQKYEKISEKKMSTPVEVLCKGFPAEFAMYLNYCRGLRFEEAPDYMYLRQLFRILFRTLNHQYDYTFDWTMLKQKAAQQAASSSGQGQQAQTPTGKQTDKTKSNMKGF

[7] = target: Casein kinase I isoform alpha (Homo sapiens) (UniProt P48729); conditions: at 1 µM
[8] = target: Casein kinase I isoform gamma-1 (Homo sapiens) (UniProt Q9HCP0); conditions: at 0.1 µM
Chain of Casein kinase I isoform gamma-1 (Homo sapiens) (Q9HCP0 whole entry, looked up, canonical isoform): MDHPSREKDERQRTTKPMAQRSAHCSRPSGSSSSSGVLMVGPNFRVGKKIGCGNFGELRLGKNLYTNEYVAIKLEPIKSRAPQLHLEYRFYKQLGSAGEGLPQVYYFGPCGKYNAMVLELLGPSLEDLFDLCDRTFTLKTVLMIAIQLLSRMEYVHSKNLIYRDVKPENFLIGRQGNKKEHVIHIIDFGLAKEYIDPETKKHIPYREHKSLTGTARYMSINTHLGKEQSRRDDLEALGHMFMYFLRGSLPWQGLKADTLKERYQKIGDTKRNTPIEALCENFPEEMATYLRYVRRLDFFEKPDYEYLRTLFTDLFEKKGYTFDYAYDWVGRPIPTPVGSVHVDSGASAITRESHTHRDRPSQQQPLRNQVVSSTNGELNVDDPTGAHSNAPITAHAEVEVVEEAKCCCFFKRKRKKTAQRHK

[9] = target: Casein kinase I isoform gamma-1 (Homo sapiens) (UniProt Q9HCP0); conditions: at 1 µM
[10] = target: Casein kinase I isoform gamma-2 (Homo sapiens) (UniProt P78368); conditions: at 0.1 µM;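 further: values are mean inhibition figures reported as part of the GSK PKIS dataset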
Chain of Casein kinase I isoform gamma-2 (Homo sapiens) (P78368 whole entry, looked up, canonical isoform): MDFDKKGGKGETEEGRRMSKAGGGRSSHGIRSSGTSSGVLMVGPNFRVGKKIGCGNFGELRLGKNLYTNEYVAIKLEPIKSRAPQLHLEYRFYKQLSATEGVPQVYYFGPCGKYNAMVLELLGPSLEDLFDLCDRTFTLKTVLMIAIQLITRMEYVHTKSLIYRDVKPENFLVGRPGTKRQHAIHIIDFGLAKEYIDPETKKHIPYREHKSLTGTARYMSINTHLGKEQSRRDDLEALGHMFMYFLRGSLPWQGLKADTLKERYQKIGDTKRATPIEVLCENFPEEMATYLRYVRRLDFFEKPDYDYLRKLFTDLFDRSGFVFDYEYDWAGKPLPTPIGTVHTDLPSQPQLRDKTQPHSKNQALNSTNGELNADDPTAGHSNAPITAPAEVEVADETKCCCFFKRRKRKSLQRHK

SMILES | inhibition [1] [%] | inhibition [2] [%] | inhibition [3] [%] | inhibition [4] [%] | inhibition [5] [%] | inhibition [6] [%] | inhibition [7] [%] | inhibition [8] [%] | inhibition [9] [%] | inhibition [10] [%]
c1ccc(COc2ccc(Nc3ncnc4ccc(-c5ccco5)cc34)cc2)cc1 | 0.67 | -0.63 | 0.68 | 0.44 | -0.19 | -0.74 | 0.74 | 0.87 | 1.15 | 1.03
CS(=O)(=O)CCNCc1coc(-c2ccc3ncnc(Nc4ccc(OCc5ccccc5)cc4)c3c2)c1 | 2.44 | 1.84 | 3.84 | 2.99 | 2.93 | 1.56 | 4.42 | 1.97 | 2.4 | 1.63
CC(=O)Nc1cccc(C#Cc2cncnc2Nc2ccc(OCc3cccc(F)c3)c(Cl)c2)c1 | 3.45 | 1.34 | 0.24 | 0.06 | -1.88 | -1.79 | 3.28 | 2.22 | 2 | 0.52
CNC(=O)c1cccc(C#Cc2cncnc2Nc2ccc(OCc3cccc(F)c3)c(Cl)c2)c1 | 0.61 | 1.65 | 1.56 | 1.7 | 2.08 | -4.8 | 0.1 | 1.2 | 1.46 | 1.23
CC(C)COC(=O)c1ccc2c(c1)/C(=C/Nc1ccc(S(N)(=O)=O)cc1)C(=O)N2 | 82.9 | 11.4 | 50.2 | -0.78 | 0.83 | -2 | 1.61 | -1.63 | 7.57 | -1.09
Clc1ccc(-c2nn3ncccc3c2-c2ccnc(Nc3ccccc3)n2)cc1 | 2.57 | 0.84 | 0.18 | 2.19 | -0.46 | 5.52 | 39.6 | 3.83 | 1.87 | 0.23
COc1ccc2[nH]c3c4[nH]c5ccc(OC)cc5c4c4c(c3c2c1)C(=O)NC4=O | 53.9 | 3.96 | 11.6 | 3.41 | 4.83 | 2.15 | 5.69 | 4.82 | 4.21 | 2.32
Cc1cccc2c1NC(=O)/C2=N\Nc1ccc(S(N)(=O)=O)cc1 | 3.42 | 1.83 | 3.05 | 0.81 | -1.61 | 1.01 | 4.19 | 2.88 | 3.11 | 1.59
Nc1nc(-c2cccc(Cl)c2)c(-c2ccc3ncccc3n2)s1 | 4.37 | 7.29 | 12.9 | 3.52 | 6.73 | 1.48 | 5.89 | 5.14 | 16.6 | 4.46
CN1CCC(n2cnc(-c3ccc(F)cc3)c2-c2ccnc(N)n2)CC1 | 3.54 | 2.05 | 3.07 | 2.28 | 1.61 | 30.1 | 73.1 | 1.88 | 9.03 | 1.68
NS(=O)(=O)c1ccc(N/N=C2\C(=O)Nc3ccc4ncccc4c32)cc1 | 50.4 | 5.63 | 34.9 | 0.69 | 4.1 | 4.04 | 21.3 | 2.39 | 8.12 | 1.41
N#Cc1c(NC(=O)c2ccc(F)cc2)sc2c1CCCC2 | 0.54 | 0.45 | 0.89 | 0.22 | 0.33 | -0.68 | 1.93 | 0.85 | 0.78 | 0.66
CC(C)(CO)CNC(=O)c1ccc2c(c1)/C(=N/Nc1ccc(S(N)(=O)=O)cc1)C(=O)N2 | 63.4 | 0.17 | 11 | 0.45 | -0.69 | -1.33 | 7.84 | 0.88 | 4.11 | 0.93
CNC(=O)c1cncc(/C=C/c2ccccc2Cl)c1 | 4.1 | 0.22 | 1.52 | -0.03 | 2.91 | 0.76 | -0.31 | 0.2 | -0.31 | 0.91

Source: ChEMBL document CHEMBL1961873, “Compounds: GSK PKIS; Assays: Nanosyn kinase panel” (2012)
